ELG1 genotoxic: induces genotoxicity in HEK293T cells with luciferase-tagged ELG1 | HEK293T ELG1-luciferase reporter, luminescence, 16 h | Potency, µM (highest dose often 46 µM), actives largely listed as activators | 330,000 tested, 1.3% active; further: nearly all actives have a fitted effect of over 60% in size
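Cells (2,000/well) expressing the ELG1-luciferase fusion are dosed by pin tool and kept 16 hr at 37 °C, 5% CO2. Signal comes from ONE-Glo luciferase reagent after 30 min at room temperature.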
p53 reactivator: re-activators of mutant p53; H1299 p53-A138V BP100-luciferase reporter, luminescence, 24 h; Potency, µM (series often up to 92.2 µM), most hits filed as activators; 320,000 tested, 0.063% active; AID 504706; further: nearly all actives have a fitted effect of over 45% in size
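p53-null H1299 cells stably carrying temperature-sensitive p53-A138V and a BP100-luciferase reporter were pinned with compounds (4-point, 1:5 series) and held 24 hrs at 37 deg C. Luminescence was read 10 min after detection reagent.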
AT treatment: candidate therapy for ataxia-telangiectasia. F2112 A-T fibroblasts, KAP-1 phosphorylation AlphaLISA; neocarzinostatin DNA damage 30 min before lysis. 320,000 tested, 0.19% active. Potency, µM (series often up to 57.5 µM), usual class: activators; further: nearly all actives have a fitted effect of over 45% in size
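hTERT-immortalized A-T patient fibroblasts (F2112), 500 cells/well in OPTI-MEM, 1% FBS, got compounds for 60 min, then NCS for 30 min at 37C. Lysates were then assayed for phospho-KAP-1 by AlphaLISA (anti-pKAP1 donor, anti-KAP1 acceptor beads), 6 hr at 25C.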
ELG1 DNA repair: ELG1-dependent DNA repair inhibition. 330,000 tested, 2.3% active. HEK293T ELG1-luciferase reporter, luminescence, 16 h; DNA damage induced by 5-fluorouridine. Potency, µM (titrated, usually from 46.1 µM), actives largely listed as inhibitors. AID 504467; further: nearly all actives have a fitted effect of over 55% in size
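Step one: seed 2,000 cells per well. Step two: pin-transfer compound or DMSO alongside 5-fluorouridine. Step three: incubate 16 hr, 37 °C, 5% CO2. Step four: add ONE-Glo, wait 30 min, read luminescence.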
SW480 rerep: inducers of DNA re-replication in SW480 colon cancer cells; Potency, µM (doses to about 46.1 µM), actives largely listed as activators; SW480 DNA re-replication, Hoechst DNA content imaging, 48 h; 340,000 tested, 1.8% active; further: nearly all actives have a fitted effect of over 55% in size
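Image-based DNA-content assay: after two days of treatment, nuclei were labelled with the DNA dye Hoechst and imaged, and hits were compounds raising the count of nuclei showing high fluorescence intensity.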
MCF10A rereplic: DNA re-replication induction in MCF 10a cells; MCF 10A DNA re-replication, Hoechst nuclear intensity, 48 h; Potency, µM (top dose mostly 46.1 µM), most hits filed as activators; 350,000 tested, 2.9% active; AID 624296; further: nearly all actives have a fitted effect of over 50% in size
Hits are given with their value; – = inactive; ? = inconclusive; · = no result given; [ ] = dose if it differs, or a comment. In the library only some 7.1% were active in any assay of this set; here they are far more common. The call rests on the fitted dose curve; in most records, active means well fitted curve in the direction sought with a large enough effect; inconclusive means small, poorly fitted or top-dose-only effect, or another doubt; inactive means no such curve, though single readings can be large; an effect the other way counts as inactive or inconclusive.

SMILES	ELG1 genotoxic	p53 reactivator	AT treatment	ELG1 DNA repair	SW480 rerep	MCF10A rereplic
O=C(Nc1ccccc1)Nc1ccc(F)c([N+](=O)[O-])c1	–	–	–	–	–	15µM
Cc1ccc(CN(Cc2cc3cc4c(cc3[nH]c2=O)OCCO4)Cc2nnnn2Cc2ccco2)cc1	–	–	–	23µM	?	?
O=C(CN1C(=O)/C(=C/c2ccccc2F)SC1=S)NC1C=CS(=O)(=O)C1 (stereo not given)	–	–	–	–	–	–
COc1ccc([C@@H]2CC=C(C(=O)O)[C@H](c3ccc(Cl)cc3)N2S(=O)(=O)c2ccccc2C)cc1	–	–	–	–	–	–
CCOC(=O)c1ccc(NC(=O)CCCN2C(=O)NC3(CCCC3)C2=O)cc1	–	–	–	?	–	–
COc1ccccc1C(=O)NCCn1cc(SCC(=O)Nc2cc(C)on2)c2ccccc21	–	–	–	23µM	–	?
Cc1cccc(-n2c(C)cc(C=C3C(=O)c4ccccc4C3=O)c2C)c1	?	?	–	?	–	?
N#CCSc1nnc(COc2cccc3ccccc23)n1-c1ccccc1	–	–	–	21µM	–	?
Cc1cc(C)nc(Nc2ccccc2Cl)n1	–	·	–	–	–	?
O=C(Nc1nc(-c2ccc(S(=O)(=O)N3CCCCCC3)cc2)cs1)c1ccccc1	–	–	·	7.31µM	–	–
Cc1ccc(SCC(=O)OCC(=O)N(CCC#N)c2ccccc2)cc1C	–	–	–	–	–	–
O=C(C1CCN(c2ncnc3c2nc2n3CCCCC2)CC1)N1CCN(c2cccc(Cl)c2)CC1	–	?	–	2.3µM	–	–
COc1ccc(Nc2ncnc3c2oc2ccccc23)cc1	8.9µM	–	–	?	–	–
COc1ccc(C)c2sc(NC(=O)C3=COCCO3)nc12	16µM	–	–	?	·	·
COc1ccc(-n2ccc(-c3nn(-c4cccc(C(F)(F)F)c4)ccc3=O)n2)cc1	–	–	–	8.2µM	–	–
COC(=O)c1cc(COc2ccc3ccc(=O)oc3c2)c(C)o1	–	–	–	?	–	–
COc1cc(/C=N/NC(=O)c2ccc(CN3C(=O)c4cccc5cccc3c45)cc2)cc(OC)c1O	–	–	–	?	–	–
CCOC(=O)c1c(NC(=O)CCN2CCOCC2)sc(C)c1-c1ccccc1	–	–	–	21µM	–	?
CN(C)S(=O)(=O)c1ccc(C(=O)Nc2nnc(-c3cccs3)o2)cc1	–	–	–	?	–	?
COc1ccc(C(=O)N=c2c(C#N)cc3c(=O)n4cccc(C)c4nc3n2Cc2ccco2)cc1	–	–	–	–	·	·
COC(=O)c1ccccc1N/C=C1\CCc2c(c(C)nn2-c2ccccn2)C1=O	–	–	–	?	–	8.2µM
NNC(=O)c1oc2nc(-c3ccc(Cl)cc3)cc(-c3ccccc3)c2c1N	–	–	–	16µM	23µM	8.2µM
COc1cccc(N2CCN(c3ccc4nnc(CCC(=O)Nc5ccccn5)n4n3)CC2)c1	–	·	–	–	–	–
O=C1c2cccc3c(N4CCCCC4)ccc(c23)C(=O)N1c1ccc(O)cc1	–	–	–	–	11.6µM	5.8µM
Cn1cc(/C=C/C(=O)c2ccccc2)c2ccccc21	1.8µM	?	–	?	?	?
SMILES	ELG1 genotoxic	p53 reactivator	AT treatment	ELG1 DNA repair	SW480 rerep	MCF10A rereplic
CCOC(=O)c1c(NC(=O)CN(CC)CC)sc2c1CCC2	–	–	22.4µM	–	–	?
O=C(CCc1ccccc1)Nc1nc2n(n1)C(c1ccccc1)CC(=O)N2 (stereo not given)	–	–	32µM	–	–[9.22 µM]	–
CC1=CC(C)(C)N(C(=O)CCl)c2cc(C)ccc21	–	–	–	–	–	–
CC1CCN(C(=O)CNC(=O)CNS(=O)(=O)c2ccccc2)CC1	–	·	–	–	–	–
CN=C1S/C(=C\c2ccc(SC)cc2)C(=O)N1C	10.3µM	?	–	?	–	–
Cc1cccc(NC(=O)N2CCC(C(=O)c3ccc(F)cc3)CC2)c1	–	–	–	–	2.3µM	–
O=C(Nc1ccc2oc(-c3ccncc3)nc2c1)c1ccc([N+](=O)[O-])o1	–	–	–	?	2.6µM	4.1µM
Oc1ccccc1N1CCN(c2ncnc3scc(-c4ccccc4)c23)CC1	–	–	–	18µM	?	21µM
Cc1noc(C)c1S(=O)(=O)Nc1ccc2c(c1)C(=O)N([C@H](C)CO)C[C@H](C)[C@@H](CN(C)C(=O)Nc1ccc3c(c1)OCO3)O2	–	–	–	?	?	–
O=C(NN1C(=O)c2cc(Br)ccc2NC1c1cc(Br)cc(Br)c1O)c1ccncc1 (stereo not given)	–	–	–	–	?	?
CC1(C)CC2CC(C)(CN2S(=O)(=O)c2ccc(F)cc2F)C1 (stereo not given)	–	–	–	–	–	–
S=C(NCCc1ccccc1)Nc1ccc(N2CCCCC2)cc1	–	–	–	–	–	–
Cc1c(C(=O)N2CCC[C@H]2C(N)=O)oc2c(F)cccc12	–	?	–	?	?	–
Cn1cccc1C(=O)NCCc1ccccc1	2.3µM	?	–	?	–	–
CCC1(c2ccccc2)ON(c2c(Br)cccc2Br)C1=O (stereo not given)	–	–	–	?	?	12µM
CCc1ccccc1N1CC(C(=O)Nc2cc(C)on2)CC1=O (stereo not given)	–	–	–	–	–	–
CCC(C)C1NC(=O)C(CCNCS(=O)(=O)O)NC(=O)C(NC(=O)C(CCNCS(=O)(=O)O)NC(=O)C(NC(=O)C(CCNCS(=O)(=O)O)NC(=O)CCCCC(C)C)C(C)O)CCNC(=O)C(C(C)O)NC(=O)C(CCNCS(=O)(=O)O)NC(=O)C(CCNCS(=O)(=O)O)NC(=O)C(C(C)CC)NC1=O (stereo not given)	·	·	·	·	–	?
c1ccc(CSCc2cn3ccsc3n2)cc1	16µM	?	–	?	–	?
O=C(COc1ccccc1N1C(=O)c2ccccc2C1=O)c1ccc(Cl)cc1	18.4µM	–	–	?	–	–
COc1cc(NC(=O)c2ccccn2)cc(OC)c1OC	–	–	–	?	–	–
O=C(COC(=O)c1cc([N+](=O)[O-])ccc1N1CCOCC1)c1ccc(OC(F)F)cc1OC(F)F	–	–	–	21µM	–	–
CCCC(c1nnnn1CS(=O)(=O)c1ccc(C)cc1)N1CCN(c2ccccc2)CC1 (stereo not given)	–	–	–	–	–	–
Cc1ccc(Cl)cc1NC1=C/C(=N\S(=O)(=O)c2cccs2)c2ccccc2C1=O	–	–	·	5.2µM	2.9µM	0.65µM
O=C(Nc1ccc([N+](=O)[O-])cc1)c1cc2ccccc2nc1Cl	–	–	·	18µM	?	–
CCC(C(=O)NC(CC(=O)O)c1ccc(Cl)cc1)c1ccccc1 (stereo not given)	–	–	–	–	–	–
Clc1ccc(Nc2nc(N3CCOCC3)nc(N3CCOCC3)n2)cc1Cl	–	–	–	1.64µM	?	–
CC1(NC(=O)c2ccccc2)CCN(CCCc2ccccc2)C1=O (stereo not given)	–	–	–	–	–	–
CC[C@@]1(c2ccccc2OC)ON(c2ccccc2C(F)(F)F)C1=O	–	–	?	?	?	?
COc1ccc(/C=N/NC(=O)c2cc(-c3ccccc3)nc3ccccc23)cc1O	–	–	–	–	–	–

Screening data: PubChem BioAssay, National Center for Advancing Translational Sciences (NCATS)
